Rows were chosen to be rich in hits. Some 18% of all compounds tested hit in one or more screens of this group.
LDHA block – LDHA (human) enzyme inhibition. P00338. purified LDHA, NADH/diaphorase-resazurin fluorescence; stronger effect = lower value. activity change, % (values are at about 110 or 230 µM). 480,000 tested, 0.15% active. AID 1347041; in the data active = activity change below about -30%; inconclusive = mostly about -25% to -30%;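 also: plate controls were DMSO wells for no effect and wells without enzyme for full effect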
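Human LDH5 at 2 nM final in Tris HCl pH 7.4 with 0.06 mM NADH and 0.2 mM pyruvate, reacted 5 minutes at room temperature. Remaining NADH coupled via diaphorase/resazurin; resorufin fluorescence read at 0 and 20 minutes, normalized to enzyme-free and DMSO wells.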
IL-1B inflam inh – inhibitors of inflammasome signaling (IL-1 beta secretion). THP-1 LPS/ATP IL-1B secretion, AlphaLISA, 16 h; stronger effect = lower value. activity change, % at 57.5 µM. 360,000 tested, 4.7% active. AID 743279; in the data active = activity change below about -50%; inconclusive = mostly about -30% to -49%
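Secreted IL-1B measured by AlphaLISA bead assay after 16 h compound exposure of THP-1 cells; compounds (final up to 57.5 uM) added 1 h before LPS (250 ng/mL) and ATP (1.25 mM) stimulation; lower signal means less secretion.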
Gal4-VP16 FLuc – Gal4-VP16 reporter inhibition counter-screen; Drosophila S2 Gal4-VP16 UAS-luciferase, luminescence, 20 h; Potency, µM (titrated, usually from 53.6 µM), inactives show top-dose activity, negative = inhibition, usual class: inhibitors; 310,000 tested, 3.5% active; AID 2546;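 also: Gal4-VP16 expression switched on by copper sulfate through the metallothionein promoter; potency is read from the fitted curve at half-maximal effect; nearly all actives have a fitted effect of over 50% in size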
TDP1 cell noCPT – qHTS for Inhibitors of human tyrosyl-DNA phosphodiesterase 1 (TDP1): qHTS in cells in absence of CPT; DT40 Tdp1-/- hTDP1 cells, no CPT, ATP luminescence, 48 h; Potency, µM (top dose mostly 46.2 µM), for the others: at the top dose activity change, negative = growth inhibition, usual class: inhibitors; 420,000 tested, 15% active; AID 686978, 2013; also: potency is read from the fitted curve at half-maximal effect; nearly all actives have a fitted effect of over 55% in size
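Seeded 400 DT40-hTDP1 cells/well (vehicle DMSO, no 20 nM CPT); pinned compounds; ≥48 hr at 37 °C; CellTiter-Glo luminescence as viability measure.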
TDP1 cell CPT – DT40-hTDP1 cell growth loss with CPT | chicken DT40 Tdp1-/-;hTDP1 cells + 20 nM CPT, ATP luminescence, 48 h | Potency, µM (titrated, usually from 46.2 µM), inactives show at the highest dose activity change, negative = growth inhibition, actives largely listed as inhibitors | 420,000 tested, 12% active | AID 686979; also: potency is read from the fitted curve at half-maximal effect; nearly all actives have a fitted effect of over 55% in size
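Chicken DT40 Tdp1-/- cells stably complemented with human TDP1 were seeded at 400 cells/well in medium containing 20 nM camptothecin, exposed to pin-transferred compounds, and grown at 37 °C for at least 48 hr. Viability was read as ATP luminescence.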
RORg inh – blocks mouse ROR gamma transcriptional activity | P51450 | Drosophila S2 Gal4-RORgamma UAS-luciferase reporter, 20 h | Potency, µM (top dose mostly 53.6 µM), for the others: at the top dose activity change, negative = inhibition, most hits filed as inhibitors | 310,000 tested, 5.4% active | AID 2551; also: potency is read from the fitted curve at half-maximal effect; nearly all actives have a fitted effect of over 60% in size
Target sequence (P51450 whole entry, looked up, the tested form may be a part): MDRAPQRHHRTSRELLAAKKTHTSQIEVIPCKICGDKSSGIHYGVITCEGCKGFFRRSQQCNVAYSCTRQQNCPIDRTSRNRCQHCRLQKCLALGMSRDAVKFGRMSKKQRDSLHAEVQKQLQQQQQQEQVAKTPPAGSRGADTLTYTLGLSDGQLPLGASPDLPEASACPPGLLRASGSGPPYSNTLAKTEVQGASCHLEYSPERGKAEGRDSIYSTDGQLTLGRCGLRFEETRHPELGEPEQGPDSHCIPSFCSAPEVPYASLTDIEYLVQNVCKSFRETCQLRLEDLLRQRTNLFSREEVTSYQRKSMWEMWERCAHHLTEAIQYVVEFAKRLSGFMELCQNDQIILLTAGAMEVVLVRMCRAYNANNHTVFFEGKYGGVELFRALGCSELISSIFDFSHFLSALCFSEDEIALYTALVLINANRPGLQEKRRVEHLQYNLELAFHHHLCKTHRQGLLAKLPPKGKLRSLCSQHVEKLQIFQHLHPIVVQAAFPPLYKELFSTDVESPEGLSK
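Read-out: Photinus luciferase luminescence; inhibitors lower reporter signal. Insect Schneider cells with Gal4-ROR gamma fusion under metallothionein promoter, UAS reporter; 700 uM final copper sulfate induction, 20 hr, ambient temperature.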
* marks the source's active call; other numbers are inactive results; ? = inconclusive; / = no result given. Unless noted, calls follow the shape of the dose curve; as a rule, active = well fitted curve in the direction sought with a large enough effect; inconclusive = small, poorly fitted or top-dose-only effect, or another doubt; inactive = no such curve, though single readings can be large; an effect the other way counts as inactive or inconclusive. Unless noted, % is scaled to controls: 0 for no effect and ±100 for the full control effect.

SMILES	LDHA block	IL-1B inflam inh	Gal4-VP16 FLuc	TDP1 cell noCPT	TDP1 cell CPT	RORg inh
CCc1nc2ccccc2c(C(=O)NCc2ccccc2)c1C	-6.6	6.5	-0.8%	-1.3%	-7.7%	26.0%
O=C1CCCC2=C1C(c1cc(Cl)c(O)c(Cl)c1)C1=C(CCCC1=O)O2	-0.3	/	/	/	/	/
COCCCNC(=S)Nc1ccc(N2CCCCC2)cc1	-2.1	-22.4	?	?	-29.7%	17.8µM*
C=CCNc1nc(-c2ccc(CNC(=O)C(C)(C)C)s2)cs1	7.3	/	/	/	/	/
CC(=O)N1CCN(S(=O)(=O)c2cccc(C(=O)OCc3ccc(F)cc3)c2)CC1	-5.5	7.5	/	18.4µM*	?	/
COc1cc(NC(=O)c2ccccc2)c(OC)cc1NC(=O)CCc1ccc(-c2ccccc2)o1	9.3	/	/	/	/	/
COc1ccc(C(C)(C)C)cc1NC(=O)c1cncc(Br)c1	-0.4	-22.1	-1.6%	18.4µM*	?	32.2%
O=C(NCc1ccc(C(F)(F)F)cc1)C12CN(Cc3ccccc3)CC1C(c1cccc([N+](=O)[O-])c1)=NO2 (stereo unspecified)	-1.5	-16.3	1.2%	16.4µM*	-102.8%	26.1%
C/C(=N/Nc1ccc(C(F)(F)F)cn1)c1ccc([N+](=O)[O-])cc1	-1.5	/	/	/	/	/
COc1ccc(OC)c(NC(=O)CCCN2C(=S)NC(C)(C)CC2C)c1 (stereo unspecified)	-3.1	2.1	17.8µM*	-29.8%	-9.2%	11.2µM*
O=C(CSc1nnc(-c2cccnc2)n1C1CC1)c1cc2ccccc2o1	-24.9	/	/	/	/	/
Cc1cccc(-n2ncc3c(N4CCN(c5ccccc5)CC4)ncnc32)c1	-5.9	/	/	?	20.6µM*	/
CCNC(=O)NC(=O)C(C)Sc1nc(-c2ccco2)nc2ccccc12 (stereo unspecified)	-17.3	/	/	/	/	/
CCN1CCN(S(=O)(=O)c2ccc(F)c(C(=O)Nc3c(F)cc(F)cc3Br)c2)CC1	-2.4	0.4	-2.7%	2.2%	-15.5%	30.1%
Cc1ccc(N(CC(=O)NCCSc2nc3ccccc3s2)S(=O)(=O)c2ccccc2)c(C)c1	-1.1	-9.3	-13.8%	25.9µM*	?	28.8%
COc1cc(/C=C/C(=O)c2cccc([N+](=O)[O-])c2)cc(OC)c1	-4.0	/	/	/	/	/
O=S(=O)(N[C@H]1C[C@@H](NS(=O)(=O)OCC(Cl)(Cl)Cl)C2CCCCC21)OCC(Cl)(Cl)Cl (stereo partly specified)	4.6	2.7	?	23.1µM*	?	14.7%
CNc1nc(NCc2ccc(C)cc2C)c2sccc2n1	-3.6	-8.2	/	6.51µM*	18.4µM*	/
Cc1nn(-c2ccccc2C(=O)O)c(=O)c2ccccc12	-5.0	15.4	8.2%	0.2%	6.6%	6.5%
COC(=O)c1ccccc1NC(=O)c1nn(C)c2c1COc1ccccc1-2	-3.4	/	/	-1.7%	-4.9%	/
O=C(c1cccc(S(=O)(=O)NCc2ccccc2)c1)N1CCN(c2ccccc2Cl)CC1	-0.4	-17.7	/	?	14.6µM*	/
CN1CCN(Cc2cc(COCc3ccccc3)c3cccnc3c2O)CC1	8.0	-96.8*	1.26µM*	3.26µM*	3.26µM*	2µM*
Cn1c(=O)n(C)c2cc([N+](=O)[O-])c(N3CCN(C(=O)c4ccc(Cl)cc4)CC3)cc21	3.0	-80.0*	-0.6%	?	?	-3.2%
CCOC(=O)c1cnc(-n2nc(C)cc2C)nc1NCc1ccccc1	1.5	-111.4*	2.51µM*	5.17µM*	3.26µM*	1.41µM*
CCOC(=O)CSc1ncn(-c2nc(NC)nc(N(C)C)n2)n1	7.3	/	/	/	/	/
SMILES	LDHA block	IL-1B inflam inh	Gal4-VP16 FLuc	TDP1 cell noCPT	TDP1 cell CPT	RORg inh
COc1ccc(CNC(=O)CSc2ncc3c(n2)-c2cc(Cl)ccc2N(Cc2ccccc2)S3(=O)=O)cc1OC	-1.8	/	/	11.6µM*	14.6µM*	/
Cc1cccc(NC2=NS(=O)(=O)c3ccccc32)c1C	4.5	/	/	/	/	/
O=C1/C(=N\S(=O)(=O)c2cccs2)C([n+]2ccccc2)=C([O-])c2ccccc21	11.4	-62.7*	?	2.31µM*	2.31µM*	-0.3%
Cn1c(=O)n(Cc2ccccc2)c(=O)c2sc3c(c21)COC(C)(C)C3	-10.7	/	/	/	/	/
Cc1cccc(N=Nc2c(O)[nH]c3ccc(Br)cc23)c1	2.3	-2.2	-5.5%	1.8%	?	23.0%
CC(C)c1ccc(C(=O)N2CCCN(C(=O)c3ccc(C(C)C)cc3)CC2)cc1	-5.6	-12.7	6.2%	-0.4%	-24.5%	41.2%
COc1ccc(N(CC(=O)Nc2ccc(C)cc2)S(=O)(=O)c2c(C)noc2C)cc1	-2.5	-7.5	-4.8%	?	?	6.5%
COc1ccccc1CN(C)C(=O)c1cccc(S(=O)(=O)N2CCc3ccccc3C2)c1	-2.3	?	/	16.4µM*	?	/
CC(C)Cc1cc(C(=O)N2CCCC(CO)(Cc3ccc(F)cc3)C2)no1 (stereo unspecified)	2.5	26.9	-4.8%	?	?	43.3%
CC(C)C[C@H]1CN=C(Nc2ccccc2)N1CCC(C)c1ccccc1 (stereo partly specified)	-2.0	?	/	?	?	/
Cc1cccc(C)c1OCC(=O)Nc1ccc(NC(=O)c2ccco2)cc1	-11.0	-16.6	-5.1%	20.6µM*	25.9µM*	2.5%
Nc1ccc(O)c(-c2nc3ccccc3s2)c1	0.9	-6.7	-17.2%	16.4µM*	13µM*	?
S=c1[nH]cnc2sc(-c3ccccc3)cc12	-4.6	-0.9	4.47µM*	?	-20.0%	1.41µM*
O=C1C2CCCCN2C(=O)N1CCCCN1CCN(c2cccc(Cl)c2)CC1 (stereo unspecified)	-3.1	3.2	-4.2%	?	-25.6%	-17.7%
COc1ccc(NC(C)C(=O)N/N=C/c2c(O)ccc3ccccc23)cc1 (stereo unspecified)	20.2	144.1	3.55µM*	5.8µM*	4.61µM*	1.58µM*
Cc1ccc(S(=O)(=O)N(C)Cc2nc(-c3ccncc3)no2)cc1	0.3	25.1	-2.2%	?	?	23.8%
CSc1ccc(Cn2c(C)c(C(=O)NCc3ccc(Cl)c(Cl)c3)sc2=O)cc1	-12.3	-58.2*	/	?	?	/
COc1ccc(NC(=O)C(=O)NCC2CCCN2S(=O)(=O)c2cccs2)cc1 (stereo unspecified)	-2.0	-6.2	/	2.06µM*	2.31µM*	/
CC(=O)c1cccc(NC(=O)c2nc3ccccc3n(C)c2=O)c1	-5.1	/	/	10.3µM*	14.6µM*	/
COc1ccc(NS(=O)(=O)c2cc(NC(=O)c3ccc(=O)[nH]c3)ccc2N2CCCC2)cc1	-2.2	73.3	-0.6%	7.31µM*	4.11µM*	-9.1%
Cc1ccc(NC(=O)NCCCNc2ccccc2)cc1NC(=O)NCCCNc1ccccc1	8.0	/	/	/	/	/
O=C(Nc1ccccc1N1CCCCC1)c1ccc(F)c(S(=O)(=O)N2CCOCC2)c1	-0.9	20.8	/	20.6µM*	16.4µM*	/

Screening data from PubChem.
